Results: publication PMC9911399, “Two distinct binding modes provide the RNA-binding protein RbFox with extraordinary sequence specificity”
Changes are numbered by the printed parent chain; changes in the protein carry UniProt numbers. Whole data set: some 16,000 sequences, median “ka relative to ugcaugu” near 0.0091, cut for the highest 2% near 0.032. The full list was thinned out, with the highest values kept by preference.

T1: RBFOX1 RRM (Homo sapiens, UniProt Q9NWB1 109-208)
T1 sequence: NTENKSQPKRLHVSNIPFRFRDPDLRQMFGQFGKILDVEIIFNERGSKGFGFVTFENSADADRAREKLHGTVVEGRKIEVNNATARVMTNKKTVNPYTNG

B1: CCUAUCU (DNA:RNA)
RNA: GGGAGACCGGAAUUCAGAUUGUCCCCUAUCUUUAAAUCCCGUCGUAGCCACCA
DNA 1: CAATCTGAATTCCGGTCTCCC
DNA 2: TGGTGGCTACGACGGGATT
B2: UCGUAUU (DNA:RNA)
RNA: B1 RNA with C25U, U27G, A28U, U29A, C30U
DNA 1: CAATCTGAATTCCGGTCTCCC
DNA 2: TGGTGGCTACGACGGGATT
B3: AAACUUG (DNA:RNA)
RNA: B1 RNA with C25A, C26A, U27A, A28C, C30U, U31G
DNA 1: CAATCTGAATTCCGGTCTCCC
DNA 2: TGGTGGCTACGACGGGATT
B4: CUCACCC (DNA:RNA)
RNA: B1 RNA with C26U, U27C, U29C, U31C
DNA 1: CAATCTGAATTCCGGTCTCCC
DNA 2: TGGTGGCTACGACGGGATT
B5: AACGCAA (DNA:RNA)
RNA: GGGAGACCGGAAUUCAGAUUGUCCAACGCAAUUAAAUCCCGUCGUAGCCACCA
DNA 1: CAATCTGAATTCCGGTCTCCC
DNA 2: TGGTGGCTACGACGGGATT
B6: CCUCACG (DNA:RNA)
RNA: B1 RNA with A28C, U29A, U31G
DNA 1: CAATCTGAATTCCGGTCTCCC
DNA 2: TGGTGGCTACGACGGGATT
B7: CAAGGGU (DNA:RNA)
RNA: B5 RNA with A25C, C27A, C29G, A30G, A31U
DNA 1: CAATCTGAATTCCGGTCTCCC
DNA 2: TGGTGGCTACGACGGGATT
B8: UUGAGUC (DNA:RNA)
RNA: B1 RNA with C25U, C26U, U27G, U29G, C30U, U31C
DNA 1: CAATCTGAATTCCGGTCTCCC
DNA 2: TGGTGGCTACGACGGGATT
B9: UUGAUCC (DNA:RNA)
RNA: B1 RNA with C25U, C26U, U27G, U31C
DNA 1: CAATCTGAATTCCGGTCTCCC
DNA 2: TGGTGGCTACGACGGGATT
B10: UCCUUGA (DNA:RNA)
RNA: B5 RNA with A25U, A26C, G28U, C29U, A30G
DNA 1: CAATCTGAATTCCGGTCTCCC
DNA 2: TGGTGGCTACGACGGGATT
B11: UUGAUGA (DNA:RNA)
RNA: B1 RNA with C25U, C26U, U27G, C30G, U31A
DNA 1: CAATCTGAATTCCGGTCTCCC
DNA 2: TGGTGGCTACGACGGGATT
B12: UUUCUGA (DNA:RNA)
RNA: B1 RNA with C25U, C26U, A28C, C30G, U31A
DNA 1: CAATCTGAATTCCGGTCTCCC
DNA 2: TGGTGGCTACGACGGGATT
B13: UUCUGAA (DNA:RNA)
RNA: B5 RNA with A25U, A26U, G28U, C29G
DNA 1: CAATCTGAATTCCGGTCTCCC
DNA 2: TGGTGGCTACGACGGGATT
B14: UUGAGUG (DNA:RNA)
RNA: B1 RNA with C25U, C26U, U27G, U29G, C30U, U31G
DNA 1: CAATCTGAATTCCGGTCTCCC
DNA 2: TGGTGGCTACGACGGGATT
B15: UUGUUGA (DNA:RNA)
RNA: B5 RNA with A25U, A26U, C27G, G28U, C29U, A30G
DNA 1: CAATCTGAATTCCGGTCTCCC
DNA 2: TGGTGGCTACGACGGGATT
B16: UUGAUUG (DNA:RNA)
RNA: B1 RNA with C25U, C26U, U27G, C30U, U31G
DNA 1: CAATCTGAATTCCGGTCTCCC
DNA 2: TGGTGGCTACGACGGGATT
B17: UUUCAGA (DNA:RNA)
RNA: B5 RNA with A25U, A26U, C27U, G28C, C29A, A30G
DNA 1: CAATCTGAATTCCGGTCTCCC
DNA 2: TGGTGGCTACGACGGGATT
B18: UUGAGAG (DNA:RNA)
RNA: B5 RNA with A25U, A26U, C27G, G28A, C29G, A31G
DNA 1: CAATCTGAATTCCGGTCTCCC
DNA 2: TGGTGGCTACGACGGGATT
B19: UUGAUUC (DNA:RNA)
RNA: B1 RNA with C25U, C26U, U27G, C30U, U31C
DNA 1: CAATCTGAATTCCGGTCTCCC
DNA 2: TGGTGGCTACGACGGGATT
B20: UCUCAAG (DNA:RNA)
RNA: B1 RNA with C25U, A28C, U29A, C30A, U31G
DNA 1: CAATCTGAATTCCGGTCTCCC
DNA 2: TGGTGGCTACGACGGGATT
B21: UCUUGAA (DNA:RNA)
RNA: B5 RNA with A25U, A26C, C27U, G28U, C29G
DNA 1: CAATCTGAATTCCGGTCTCCC
DNA 2: TGGTGGCTACGACGGGATT
B22: CUGUACU (DNA:RNA)
RNA: B1 RNA with C26U, U27G, A28U, U29A
DNA 1: CAATCTGAATTCCGGTCTCCC
DNA 2: TGGTGGCTACGACGGGATT
B23: UAUUACG (DNA:RNA)
RNA: B1 RNA with C25U, C26A, A28U, U29A, U31G
DNA 1: CAATCTGAATTCCGGTCTCCC
DNA 2: TGGTGGCTACGACGGGATT
B24: ACCUGUG (DNA:RNA)
RNA: B5 RNA with A26C, G28U, C29G, A30U, A31G
DNA 1: CAATCTGAATTCCGGTCTCCC
DNA 2: TGGTGGCTACGACGGGATT
B25: GAUAUAG (DNA:RNA)
RNA: B1 RNA with C25G, C26A, C30A, U31G
DNA 1: CAATCTGAATTCCGGTCTCCC
DNA 2: TGGTGGCTACGACGGGATT
B26: CUUAACU (DNA:RNA)
RNA: B1 RNA with C26U, U29A
DNA 1: CAATCTGAATTCCGGTCTCCC
DNA 2: TGGTGGCTACGACGGGATT
B27: AAGGGCU (DNA:RNA)
RNA: B5 RNA with C27G, C29G, A30C, A31U
DNA 1: CAATCTGAATTCCGGTCTCCC
DNA 2: TGGTGGCTACGACGGGATT
B28: UUAAAUG (DNA:RNA)
RNA: B1 RNA with C25U, C26U, U27A, U29A, C30U, U31G
DNA 1: CAATCTGAATTCCGGTCTCCC
DNA 2: TGGTGGCTACGACGGGATT
B29: UUGAAUC (DNA:RNA)
RNA: B1 RNA with C25U, C26U, U27G, U29A, C30U, U31C
DNA 1: CAATCTGAATTCCGGTCTCCC
DNA 2: TGGTGGCTACGACGGGATT
B30: UUGAAUG (DNA:RNA)
RNA: B1 RNA with C25U, C26U, U27G, U29A, C30U, U31G
DNA 1: CAATCTGAATTCCGGTCTCCC
DNA 2: TGGTGGCTACGACGGGATT
B31: GCUUGAU (DNA:RNA)
RNA: B1 RNA with C25G, A28U, U29G, C30A
DNA 1: CAATCTGAATTCCGGTCTCCC
DNA 2: TGGTGGCTACGACGGGATT

molecular target: T1, RBFOX1 RRM; assay: EMSA; HiTS-Eq, 1 nM pool, 10 min; buffer printed only for the single-RNA assays: 10 mM Tris pH 7.5, 150 mM NaCl, 3.4 mM EDTA, 0.001% NP-40, 30 C; conditions: tags: His6 N-terminal (pET28a); label: 5' 32P
In short: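 Purified RbFox RRM, wild type or mutant, was incubated for 10 min in 50 µL with 1 nM of a 5′-radiolabelled RNA pool carrying 7 randomized nucleotides, whose flanks were annealed to DNA oligonucleotides, over a series of increasing protein concentrations. Unbound RNA was resolved on 8% native PAGE, cut out, reverse-transcribed, barcoded by PCR and sequenced on an Illumina HiSeq 2500. Relative association constants were derived from changes in read counts for each RNA species versus the control reaction and normalised to the cognate motif.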

Binder	binding signal
B1	0.00242 KA relative to UGCAUGU
B2	0.00649 KA relative to UGCAUGU
B3	0.0047 KA relative to UGCAUGU
B4	0.00285 KA relative to UGCAUGU
B5	0.00455 KA relative to UGCAUGU
B6	0.00492 KA relative to UGCAUGU
B7	0.00279 KA relative to UGCAUGU
B8	0.0173 KA relative to UGCAUGU
B9	0.0141 KA relative to UGCAUGU
B10	0.0113 KA relative to UGCAUGU
B11	0.0228 KA relative to UGCAUGU
B12	0.0328 KA relative to UGCAUGU
B13	0.0233 KA relative to UGCAUGU
B14	0.0333 KA relative to UGCAUGU
B15	0.0329 KA relative to UGCAUGU
B16	0.0356 KA relative to UGCAUGU

Binder	binding signal
B17	0.0123 KA relative to UGCAUGU
B18	0.0165 KA relative to UGCAUGU
B19	0.0169 KA relative to UGCAUGU
B20	0.00583 KA relative to UGCAUGU
B21	0.0145 KA relative to UGCAUGU
B22	0.00801 KA relative to UGCAUGU
B23	0.0123 KA relative to UGCAUGU
B24	0.00788 KA relative to UGCAUGU
B25	0.0101 KA relative to UGCAUGU
B26	0.0019 KA relative to UGCAUGU
B27	0.0102 KA relative to UGCAUGU
B28	0.0123 KA relative to UGCAUGU
B29	0.0179 KA relative to UGCAUGU
B30	0.037 KA relative to UGCAUGU
B31	0.0264 KA relative to UGCAUGU
